Shown are actives, neighbours in structure and some others; about 11% of the full set was active somewhere.
USP17 block: inhibitors of human USP17 deubiquitinase | Ubiquitin carboxyl-terminal hydrolase 17-like protein 5 (Homo sapiens), A8MUK1 | 47,000 tested, 6.5% active | purified USP17, Ub-rhodamine cleavage fluorescence, 3 h | inhibition, % at 50 µM
USP30 block: inhibitors of human USP30 deubiquitinase | 47,000 tested, 5.3% active | inhibition, % at 25 µM | purified USP30, Ub-rhodamine cleavage fluorescence | Ubiquitin carboxyl-terminal hydrolase 30 (Homo sapiens), Q70CQ3
USP28 block: inhibitors of human USP28 deubiquitinase; Ubiquitin carboxyl-terminal hydrolase 28 (Homo sapiens), Q96RU2; purified USP28, Ub-rhodamine cleavage fluorescence, 30 min; inhibition, % at 25 µM; 47,000 tested, 3% active; AID 1645857, 2021
* = called active by the depositor; i = inactive; · = not tested or not shown. Cut-off read from the data, not from the text of the source: active = inhibition above about 30%; inactive = the rest.

SMILES	USP17 block	USP30 block	USP28 block
COc1ccccc1C(=O)N1CCN(C(=O)c2cc3ccccc3[nH]2)CC1	-8	4	-1
Cc1ccc(S(=O)(=O)Nc2ccc(F)cc2)cc1C(=O)N1CCCCCC1	-7	-6	2
CN(CC(=O)Nc1nc(-c2ccc3c(c2)CCN3C(=O)CC(C)(C)C)cs1)C1CCCCC1	-7	-35	-9
Cc1ccc(NC(=O)CSc2nc3c(cc2C#N)C(=O)CCC3)cc1	55*	0	0
Cc1ccccc1N1CC(c2nnc(NC(=O)Cc3c(F)cccc3Cl)s2)CC1=O (centres undefined)	·	0	-4
Cc1nn(-c2ccc(F)cc2)c2c1C(C(=O)c1ccc3c(c1)OCO3)CC(=O)N2 (centres undefined)	5	11	4
CCCC12CN3CC(CCC)(CN(C1)C3c1ccc([N+](=O)[O-])o1)C2=O (centres undefined)	-11	-5	-3
O=C(/C=C/c1ccc(OCc2cccc(Cl)c2)cc1)NC1CCCC1	36*	22	14
CN(C(=O)c1cccc2cccnc12)c1nc2c(s1)CCc1occc1-2	69*	25	25
O=c1c2cnc3nc(C(F)(F)F)nn3c2ccn1CC1CCCO1 (centres undefined)	12	11	8
Cc1cc(-c2nccnc2CC2CCN(S(=O)(=O)N(C)C)CC2)n[nH]1	0	15	4
Cc1ccccc1CCNC(=O)c1cc(C2CC2)nc2c1cnn2C(C)C	-51	-10	19
COc1cccc([C@@H]2C[C@]3(C)NC(=O)CCCC[C@@H]3N2C(=O)c2ccnn2C)c1	11	18	13
O=C(CN(Cc1ccc(F)cc1)C(=O)Cn1nnc(-c2ccc(F)cc2)n1)NC1CCCC1	5	21	8
CCc1cc(=O)oc2cc(OCC(=O)NC(c3ccccc3)c3ccccc3)ccc12	4	44*	14
Cc1c(Cl)cccc1Nc1nc2c(S(=O)(=O)c3ccccc3)nnn2c2ccc(Cl)cc12	57*	·	·
Cc1noc(-c2cc(=O)n(CC(=O)NCc3ccccc3)c3ccccc23)n1	53*	6	6
Cc1ccccc1-c1nnc(-c2ccc(C(=O)N(C)C(C)c3ccccc3)cc2)o1 (centres undefined)	5	-7	-7
COc1ccc(-c2ccnc(SCc3cccc([N+](=O)[O-])c3)n2)cc1	1	10	6
CC(C(=O)Nc1ccccc1)n1cnc2nc(N3CCCCC3)ncc2c1=O (centres undefined)	69*	-125	-22
Cc1cc(C)c2c(n1)SCC(=O)N2CC(=O)Nc1ccccc1F	·	-14	-9
O=C(Nc1cnc(N2CCCC2)nc1)Nc1ccc(F)cc1F	3	5	14
Fc1ccccc1N1CCN(Cc2nc(-c3ccccc3)no2)CC1	-1	-8	1
NS(=O)(=O)c1ccc(NC(=O)c2sccc2Oc2ccc(F)cc2[N+](=O)[O-])cc1	55*	61*	32*
COC(=O)c1cc2c(ccn2C)n1CC(=O)N1C(C)CCCC1C (centres undefined)	-142	i	-185
SMILES	USP17 block	USP30 block	USP28 block
CN1C(=O)COc2cc(-c3noc(C(=O)NC4CCCCCC4)n3)ccc21	7	56*	0
Cc1ccc(CCNC(=O)C2CCCN(c3ncnc4onc(C)c34)C2)cc1 (centres undefined)	-6	36*	5
CCCCN1CC(C(=O)Nc2ccc(C(=O)Nc3ccc(F)c(Cl)c3)cc2)CC1=O (centres undefined)	52*	27	16
O=C(Nc1ccc2c(c1)OCCCO2)c1cc(=O)[nH]c2ccccc12	46*	·	·
COc1ccc(C(=O)c2c[nH]c(C(=O)NCCCn3ccnc3)c2)cc1	18	33*	14
Cc1cc(C)n2nc(C(=O)Nc3nc4ccc(F)cc4s3)nc2n1	5	-128	-15
Cc1ccc(-c2nnn(CC(=O)N(c3ccccc3C)C(C(=O)NC3CCCC3)c3ccncc3)n2)o1 (centres undefined)	41*	-207	-46
C/C=C/C=C/c1cccc(O)c1CO	-40	-75	-23
O=C(Nc1nc(-c2ccccc2)ns1)c1ccc(F)cc1	0	3	6
CCOC(=O)c1cnn(-c2ccc(C(=O)NCCCN3CCCCCC3)cc2)c1N	10	-116	-30
O=c1c2cc(Cl)ccc2ncn1Cc1csc(-c2ccccc2)n1	22	44*	16
CSc1nc(NCc2ccccc2)c2sc3nc(N4CCOCC4)c4c(c3c2n1)CC(C)(C)OC4	16	-15	-8
O=C1NC(c2ccccc2)=N[C@@]12CC[C@@H]1CN(Cc3ccccc3F)C[C@@H]12	-12	9	4
CC(=O)N1[C@@H](CNS(=O)(=O)c2ccccc2F)C[C@@]2(C)[C@@H](O)CCCC[C@@H]12	5	17	4
CC(=O)Nc1ccc(C(=O)N2Cc3ccccc3OC3(CCN(C(C)=O)CC3)C2)cc1	5	9	0
CCOc1ccc(-n2ccnc(NCc3ccc(OC)cc3)c2=O)cc1	4	20	12
O=C(Cn1c(=O)c2cccnc2n(-c2ccccc2)c1=O)Nc1ccc(F)cc1	-10	-22	-4
COc1ccc(C2(c3nnc(-c4ccc(F)cc4)o3)CCOCC2)cc1	-11	-13	-13
CCC12CN3CC(C)(CN(C1)C31C(=O)Nc3ccccc31)C2=O (centres undefined)	5	12	6
Cc1nnc(-c2cccn2CC(=O)Nc2ccc(Cl)cc2C)o1	20	-31	5
COCCn1c(=O)[nH]c(=O)c2c3c(cnc21)C(=O)CC(c1ccc(OC)cc1)C3 (centres undefined)	-58	-142	-33
Cc1nc2ccccc2c(=O)n1-c1ccc(F)c(NC(=O)c2ccccc2F)c1	-5	-9	-4
Cc1nn(C)c(C)c1CC(=O)N1CC[C@H]2NC(=O)c3ccccc3OCCCCC[C@H]2C1	6	10	4
CCOc1ccc(NC(=O)c2sc3ncnc(N(C)c4ccccc4)c3c2C)cc1	14	0	21
CC1c2[nH]c3ccccc3c2C[C@@H]2C(=O)N(CCc3ccccc3)CC(=O)N12 (some centres undefined)	-11	-45	-4
SMILES	USP17 block	USP30 block	USP28 block
CCc1c(OC)cc2c(c1O)C(=O)CCC2O (centres undefined)	-19	-1	-12
O=C(Nc1cc(Cl)ccc1-n1cncn1)c1ccc(S(=O)(=O)N2CCCC2)cc1	23	66*	18
CSc1cccc(NC(=O)CCc2ccc3nc(NC(C)=O)sc3c2)c1	16	54*	11
Cc1sc(NC(=O)c2ccc3ccccc3n2)nc1-c1ccc(F)cc1	35*	-157	-36
c1ccc(Nc2nc(-c3ccc(C4CCCCC4)cc3)cs2)nc1	-28	-41	-14
CCc1ccc(NC(=O)CSc2ccc(-c3ccncc3)nn2)cc1	5	-5	2
c1ccc(CNc2nnc(-c3nc(C4CC4)no3)c3ccccc23)cc1	-6	·	·
CCOc1ccc(CNC(=O)c2[nH]c3ccc(OC)cc3c2N2CCCC2=O)cc1	·	21	8
COc1ccc2c(c1)CCc1c-2n[nH]c1C(=O)N1CCN(c2ccccn2)CC1	-14	0	12
Cc1nc2ccc(NC(=O)c3c(C)oc4nc[nH]c(=O)c34)cc2s1	-78	-262	-55
O=c1[nH]c(-c2ccncc2)nc2c1CCN(Cc1ccc(Cl)cc1)C2	28	43*	9
Cc1cccc(CNC(=O)C2CCCN(S(=O)(=O)Cc3ccc(Cl)cc3)C2)c1 (centres undefined)	21	13	2
